Among all 310,000 compounds or so, about 14,000 (4.5%) showed an effect of 50% or more. The effect is printed as a negative number. Shown is part of a subset that was picked to be rich in strong results.
molecular target: human ether-à-go-go-related gene (hERG) potassium channel (human, UniProt Q12809); test: primary screen, population patch clamp on CHO cells stably expressing hERG; higher = less effect of the substance
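Also: peak tail current of the secondary pulse compared with the same well before compound.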

Sequence of human ether-à-go-go-related gene (hERG) potassium channel (Q12809 whole entry, looked up): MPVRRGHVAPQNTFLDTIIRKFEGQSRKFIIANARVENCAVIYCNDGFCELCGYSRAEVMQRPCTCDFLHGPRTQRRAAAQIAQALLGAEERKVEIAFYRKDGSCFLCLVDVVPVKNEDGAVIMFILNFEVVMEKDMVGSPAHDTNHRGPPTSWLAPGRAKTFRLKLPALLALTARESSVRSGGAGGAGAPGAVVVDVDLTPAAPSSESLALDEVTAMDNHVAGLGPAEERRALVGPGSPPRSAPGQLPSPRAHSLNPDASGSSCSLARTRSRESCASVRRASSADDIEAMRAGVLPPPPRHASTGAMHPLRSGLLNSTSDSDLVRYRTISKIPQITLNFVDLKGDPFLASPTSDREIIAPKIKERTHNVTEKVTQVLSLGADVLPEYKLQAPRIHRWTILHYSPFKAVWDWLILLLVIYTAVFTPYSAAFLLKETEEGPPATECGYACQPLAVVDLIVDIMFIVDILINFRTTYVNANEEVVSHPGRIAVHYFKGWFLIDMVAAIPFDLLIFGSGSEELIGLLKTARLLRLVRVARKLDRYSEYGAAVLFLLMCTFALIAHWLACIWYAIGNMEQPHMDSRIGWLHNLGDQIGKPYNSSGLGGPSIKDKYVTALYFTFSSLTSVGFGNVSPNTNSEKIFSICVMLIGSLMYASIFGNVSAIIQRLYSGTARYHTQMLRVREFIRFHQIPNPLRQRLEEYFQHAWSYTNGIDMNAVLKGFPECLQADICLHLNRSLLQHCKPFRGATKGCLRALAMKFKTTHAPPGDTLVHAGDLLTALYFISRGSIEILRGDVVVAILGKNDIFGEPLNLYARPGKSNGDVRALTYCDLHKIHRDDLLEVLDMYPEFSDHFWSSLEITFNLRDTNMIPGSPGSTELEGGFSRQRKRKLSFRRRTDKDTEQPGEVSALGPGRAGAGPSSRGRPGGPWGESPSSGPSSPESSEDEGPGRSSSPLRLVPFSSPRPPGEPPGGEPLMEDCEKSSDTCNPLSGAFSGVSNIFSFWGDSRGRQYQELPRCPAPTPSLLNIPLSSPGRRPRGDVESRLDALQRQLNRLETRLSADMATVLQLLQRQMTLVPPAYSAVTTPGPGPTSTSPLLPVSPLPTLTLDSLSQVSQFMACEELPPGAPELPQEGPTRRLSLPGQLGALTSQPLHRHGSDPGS

Row | Structure (SMILES) | hERG current change (%, negative = inhibition) at 10uM
1 | Cc1cc(C(F)F)n2nc(C(=O)Nc3ccc(F)cc3F)nc2n1 | -2.95%
2 | Cc1cc(C)n(-c2cc(N3CCN(S(=O)(=O)c4ccc(Br)cc4)CC3)ccc2[N+](=O)[O-])n1 | -21.3%
3 | CCCn1nc(NC(=O)CC(C)C)c2cc3ccccc3nc21 | 12%
4 | O=C1CCN(CCc2ccccc2)CCN1[C@H](CSc1ccc(Br)cc1)Cc1ccccc1 | -74.6%
5 | O=C(OCC(=O)N1CCCc2ccccc21)c1ccc(Cl)nc1 | -3.94%
6 | CC(C)(C)c1ccc(-c2noc(CCC(N)=O)n2)cc1 | -11%
7 | COCCCNC(=O)c1cc2c(=O)n3cccc(C)c3nc2n(C(C)C)c1=N | -65.5%
8 | C=CCNC(=O)c1c(N)n(-c2cccc(S(N)(=O)=O)c2)c2nc3ccccc3nc12 | -4.04%
9 | COc1ccc(S(=O)(=O)N(C)CC(=O)N2CCN(c3ccc(F)cc3)CC2)cc1OC | -44%
10 | CNC(=O)CCn1nc(-c2ccc(C)cc2)c2ccccc2c1=O | -8.28%
11 | c1ccc(OCCCc2nc(-c3ccccn3)no2)cc1 | -0.0161%
12 | COc1ccc(CNc2ccc3c(c2)ncn3C)cc1OC | 15.8%
13 | CCOc1ccc(N(C(=O)CNC(=O)c2ccco2)C(C(=O)NC2CCCC2)c2ccncc2)cc1 (centres unmarked) | -10.7%
14 | Cc1ccc(Nc2nnc(SCC(=O)NC3CC3)s2)cc1 | 9.41%
15 | O=C(OCC(=O)N1CCN(C(=O)c2ccco2)CC1)c1cccc(S(=O)(=O)N2CCc3ccccc32)c1 | -84%
16 | COc1cc(OC)c2ccc(=O)oc2c1C(CCN1CCCC(C)C1)c1ccc(N(C)C)cc1 (centres unmarked) | -10.6%
17 | COC(=O)c1c(NC(=O)c2cccnc2Cl)sc(C(=O)N(C)C)c1C | -6.44%
18 | CCCCNC(=S)N(C)/N=C/c1ccc(F)cc1 | -8.72%
19 | Cc1nc(C(C)N(C)Cc2c(C(=O)N3CCCCC3)nc3c(C)cccn23)c(C)s1 (centres unmarked) | -22.7%
20 | COc1ccc(S(=O)(=O)N2CCOC2CNC(=O)C(=O)NCc2ccncc2)cc1OC (centres unmarked) | 10.3%
21 | C[C@H]1CN=C(Nc2ccccc2)N1CCC1CCCC1 | -10.6%
22 | CCn1c(SCC(=O)Nc2ccc(OC)cc2)nc2nc3c(cc2c1=O)CCCC3 | -62.6%
23 | O=C(NC1CCN(S(=O)(=O)c2ccc(Cl)cc2)CC1)c1cccnc1 | 0.584%
24 | O=C(NNC(=S)Nc1ccc(Cl)cc1Cl)c1cccnc1 | 8.1%
25 | O=C1CC2(CCN(C(=O)COc3ccc(Cl)cc3)CC2)Oc2ccccc21 | -85.8%
26 | CCC(=O)Nc1c2c(nn1-c1ccc(OC)cc1)CS(=O)C2 (centres unmarked) | 9.94%
27 | COc1ccc(OC)c(CN2CCCCCC2)c1.O=C(O)C(=O)O | 15.7%

Row | Structure (SMILES) | hERG current change (%, negative = inhibition) at 10uM
28 | Cc1ccc(S(=O)(=O)N2CCCCC2)cc1NC(=O)CSc1ccc2c(c1)OCCO2 | -9.32%
29 | COc1ccccc1OCC(=O)Nc1ccccc1C(=O)N1CCCCC1 | 11.6%
30 | Cc1ccc(S(=O)(=O)N2CCC(c3nnc(SCCN4CCCC4)n3C)CC2)cc1 | 17.7%
31 | COC(=O)[C@@H]1Cc2c([nH]c3ccccc23)C(C)N1C(=O)c1ccccc1 (some centres unmarked) | 3.27%
32 | O=C1c2ccccc2C(=O)N1CCc1nn[nH]n1 | 17%
33 | Cc1cccc(NC(=O)COc2coc(CN3CCN(c4ccccc4)CC3)cc2=O)c1C | -28.6%
34 | CCOc1ccccc1CN1CCNC(=O)C1CC(=O)N(C)Cc1nonc1C (centres unmarked) | 8.59%
35 | COc1cccc(CNC(=O)CCCc2nnc3n(C)c(=O)c4sccc4n23)c1 | -22.2%
36 | Cc1cc2nc3n(c2cc1C)CC1CC(C(=O)NCCc2cccs2)N(C)C31 (centres unmarked) | -38.5%
37 | Br.CCCCn1c(=N)n(CC(=O)c2ccc([N+](=O)[O-])cc2)c2ccccc21 | -71.7%
38 | C=CCN(c1ccccc1)S(=O)(=O)c1cccc(C(=O)NC2CCN(Cc3ccccc3)CC2)c1 | -65.3%
39 | CCOC(=O)c1ccc(NC(=S)NCc2ccco2)cc1 | -11.1%
40 | Cc1ccc(NC(=O)c2cccc(S(=O)(=O)N3CCCC3)c2)nc1 | -7.18%
41 | O=C(Nc1ccc2c(c1)CCC2)C1CCN(c2c3c(nc4ncnn24)CCC3)CC1 | -73.1%
42 | COc1cc(CNCCCN2CCOCC2)ccc1OCC(=O)Nc1cccc(C(F)(F)F)c1.Cl | -56.6%
43 | COc1cccc(CN2CCN(C(=O)c3cccc4ccccc34)CC2)c1.O=C(O)C(=O)O | -12%
44 | N#Cc1c(N(CCO)CCO)nc(N)c2c(N)nc3c(c12)CC(=O)N3CC1CCCO1 (centres unmarked) | 10%
45 | CN1CCC(OC(=O)Cc2ccc(Cl)cc2)CC1.Cl | -11%
46 | N#CC1(NC(=O)COC(=O)C23CC4CC(CC(O)(C4)C2)C3)CCCCC1 | 4.38%
47 | Cc1cc(C)cc(NC(=O)[C@H](NC(=O)[C@@H]2Cc3ccccc3CN2)c2ccccc2)c1 | -0.0454%
48 | O=C(N/N=C\c1ccc([N+](=O)[O-])o1)C1COc2ccccc2O1 (centres unmarked) | -67.4%
49 | CCN(CC)Cc1c(O)ccc2c([N+](=O)[O-])c(C)n(-c3ccc(OC)cc3)c12 | -24.9%
50 | CCCN(CCC)C(=O)C1CCC(CNS(=O)(=O)c2cccc3nsnc23)CC1 (centres unmarked) | -69.5%
51 | Cc1cc(-c2nnc(CCC(=O)NCc3ccc(F)c(F)c3)o2)no1 | 2.95%
52 | CC(=O)/C=C(\C)N=Nc1c(O)[nH]c2ccccc12 | 5.48%
53 | Cc1cccc(Cl)c1NC(=O)N1CCN(c2ccnc3cc(Cl)ccc23)CC1 | -16.8%

— article PMC4336329 (PLoS ONE, 2015)
